Results: PubChem BioAssay (NCATS)
Results filed as inconclusive are left out. Entries that show only a call come without a potency. The source made the active and inactive calls. Unless noted, the call rests on the fitted dose curve; in most records, active means well fitted curve in the direction sought with a large enough effect; inconclusive means small, poorly fitted or top-dose-only effect, or another doubt; inactive means no such curve, though single readings can be large; an effect the other way counts as inactive or inconclusive.

Assays:
[1] = qHTS assay for measurement of the activity of small molecule inhibitors on Zika virus induced Caspase-3 activity in human iPSC derived neural progenitor cells (hNPCs) (AID 1224857); details: hNPCs ZIKV-induced caspase-3/7, Caspase-Glo luminescence, 6 h; series mostly up to 45.7 µM; further: nearly all actives have a fitted effect of over 65% in size
Procedure, shortened: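 Caspase-3/7 induction by a 6-hour ZIKV infection was quantified with a luminescent Caspase-Glo 3/7 reagent incubated 30 minutes at room temperature. Compounds were preincubated with hNPCs for 1 hour; inhibition was calculated against uninfected and infected control wells.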

[2] = qHTS assay for measurement of the activity of small molecule inhibitors on Zika virus induced Caspase-3 activity in human astrocytoma cells (AID 1224859); details: SNB-19 ZIKV-induced caspase-3/7, luminescence, 6 h; series mostly up to 45.7 µM
Procedure, shortened: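 In SNB-19 cells plated at 250 cells/well and grown 16-20 h, compounds were applied 1 h before ZIKV (2 FFU/cell). Six hours later caspase-3/7 luminescence was recorded.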

[3] = Natriuretic polypeptide receptor (hNpr1) antagonism - Pilot counterscreen GloSensor control cell line (AID 1347045; calls by dose curve); details: HEK293 cGMP GloSensor cells, SNP-stimulated luminescence, 20 min; series mostly up to 38.3 µM
Procedure, shortened: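 The SNP-driven cGMP luminescence signal (50 uM, 20 min, room temperature) was measured in GloSensor HEK293 control cells. Compounds were tested as a LOPAC titration series and preincubated for 30-50 min.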

[4] = molecular target: Atrial natriuretic peptide receptor 2 (Homo sapiens) (UniProt P20594); assay: Natriuretic polypeptide receptor (hNpr2) antagonism - Pilot subtype selectivity assay (AID 1347050; calls by dose curve; further: potency means the concentration at half of the fitted maximal effect); details: NPR2-expressing cells, cGMP antagonist-mode read-out; series mostly up to 38.3 µM
Atrial natriuretic peptide receptor 2 (Homo sapiens), sequence (P20594 whole entry, looked up): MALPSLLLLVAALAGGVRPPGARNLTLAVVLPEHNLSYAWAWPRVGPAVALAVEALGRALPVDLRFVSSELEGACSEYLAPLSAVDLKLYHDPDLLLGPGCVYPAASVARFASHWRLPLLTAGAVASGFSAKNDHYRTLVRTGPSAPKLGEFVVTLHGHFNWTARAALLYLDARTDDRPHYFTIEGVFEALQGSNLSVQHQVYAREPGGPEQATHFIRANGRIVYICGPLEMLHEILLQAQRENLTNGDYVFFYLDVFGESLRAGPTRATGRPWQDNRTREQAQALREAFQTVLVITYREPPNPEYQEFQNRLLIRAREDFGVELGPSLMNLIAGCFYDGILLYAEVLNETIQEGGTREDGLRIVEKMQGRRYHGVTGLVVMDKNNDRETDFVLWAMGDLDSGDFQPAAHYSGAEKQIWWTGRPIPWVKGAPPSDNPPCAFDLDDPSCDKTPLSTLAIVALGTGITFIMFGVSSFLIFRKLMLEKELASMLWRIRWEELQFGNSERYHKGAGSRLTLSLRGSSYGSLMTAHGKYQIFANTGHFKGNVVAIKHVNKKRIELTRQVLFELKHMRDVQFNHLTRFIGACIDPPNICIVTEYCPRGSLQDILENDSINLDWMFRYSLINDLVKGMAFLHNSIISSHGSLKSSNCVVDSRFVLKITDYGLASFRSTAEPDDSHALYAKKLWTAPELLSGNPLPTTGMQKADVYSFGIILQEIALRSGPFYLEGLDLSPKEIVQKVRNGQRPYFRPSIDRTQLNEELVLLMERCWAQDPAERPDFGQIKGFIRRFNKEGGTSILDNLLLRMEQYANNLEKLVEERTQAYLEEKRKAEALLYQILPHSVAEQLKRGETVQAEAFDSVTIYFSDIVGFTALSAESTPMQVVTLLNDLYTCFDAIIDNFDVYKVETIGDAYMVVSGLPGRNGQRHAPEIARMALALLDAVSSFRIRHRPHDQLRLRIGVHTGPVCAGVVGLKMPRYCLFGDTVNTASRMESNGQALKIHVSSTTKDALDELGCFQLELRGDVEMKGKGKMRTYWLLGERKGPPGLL
Procedure, shortened: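 Antagonist mode: compounds (LOPAC1280, seven 1:5 dilutions) added 30 min before 1 nM hNppC stimulation of hNpr2-HEK293 cGMP-sensor cells; luminescence read before and 20 min after agonist at ambient temperature.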

[5] = NS1 protein of Zika virus - qHTS assay to identify small molecule inhibitors in human HEK 293 cells (AID 1347053); details: HEK293 ZIKV MR766 infection, NS1 TR-FRET, 24 h; series mostly up to 46.1 µM; further: nearly all actives have a fitted effect of over 55% in size
Procedure, shortened: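 Readout was TR-FRET using paired anti-NS1 antibodies after 24 h infection of HEK 293 cells with ZIKV MR766 (MOI = 0.5). Compound preceded virus by 1 h; reduced signal reflects lower NS1 expression.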

[6] = P-glycoprotein substrates identified in KB-8-5-11 adenocarcinoma cell line, qHTS therapeutic library screen (AID 1346987); details: KB-8-5-11 (P-gp overexpressing) viability, CellTiter-Glo, 72 h; series mostly up to 44.5 µM; further: nearly all actives have a fitted effect of over 65% in size
Procedure, shortened: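 Human cervical adenocarcinoma KB-8-5-11 cells, selected in colchicine to over-express P-gp and assayed without it, were exposed for 72 h to titrated compounds. An ATP-based luminescent viability signal gave AC50.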

| SMILES | Potency [1] | outcome [2] | Potency [3] | Potency [4] | Potency [5] | Potency [6] |
| --- | --- | --- | --- | --- | --- | --- |
| COc1cccc2c1[C@@H]1CN(CCCCn3c(=O)[nH]c4c(sc5ncc(-c6ccccc6)nc54)c3=O)C[C@@H]1CO2 | inactive | inactive | inactive | inactive | inactive |  |
| O=C(OCC(COC(=O)c1cccnc1)(COC(=O)c1cccnc1)COC(=O)c1cccnc1)c1cccnc1 | inactive | inactive |  |  | inactive | inactive |
| O=C1NC(=O)/C(=C/c2ccc3c(c2)OC(F)(F)O3)S1 | inactive | inactive |  | inactive | inactive |  |
| CCCCC(CC)COC(=O)c1ccccc1C(=O)O (stereo not drawn) | inactive | inactive |  |  | inactive | inactive |
| Oc1ccccc1-c1nnco1 | inactive | inactive |  |  | inactive |  |
| CC(=O)/C=C/C=C1/C2CCC(C2)C1(C)C (stereo not drawn) | inactive | inactive |  |  | inactive |  |
| O=c1[nH]c(=O)n([C@H]2O[C@H](CO)[C@@H](O)[C@@H]2O)cc1/C=C\Br | inactive | inactive |  |  | inactive |  |
| CC(=O)c1ccc(O)c(C(N)=O)c1 | inactive | inactive |  |  | inactive |  |
| OCCc1ccccc1 | inactive | inactive |  |  | inactive | inactive |
| O=[N+]([O-])c1ccc(-c2nc(-c3ccc(F)cc3)c(-c3ccncc3)[nH]2)cc1 | inactive | inactive |  | inactive | inactive |  |
| c1ccc2occc2c1 | inactive | inactive |  |  | inactive | inactive |
| c1ccc(C(O[C@H]2CCCN(CCc3ccc4c(c3)OCO4)C2)c2ccccc2)cc1 | inactive | inactive |  |  | inactive |  |
| CCCCOCCOC(=O)c1cccnc1 | inactive | inactive |  |  | inactive |  |
| CC(C)CCCC(C)NCCC(C)C (stereo not drawn) | inactive | inactive |  |  | inactive |  |
| Cc1cc(CCCOc2c(C)cc(-c3noc(C(F)(F)F)n3)cc2C)on1 | inactive | inactive |  |  | inactive |  |
| COc1ccc(-n2nc(CCC(=O)N(C)O)cc2-c2ccc(Cl)cc2)cc1 | inactive | inactive |  |  | inactive |  |

| SMILES | Potency [1] | outcome [2] | Potency [3] | Potency [4] | Potency [5] | Potency [6] |
| --- | --- | --- | --- | --- | --- | --- |
| Clc1ccc2c(c1)N=C(N1CCNCC1)c1ccccc1N2 | inactive | inactive |  | 14.7 µM (active) | inactive |  |
| CN(C)CCN(Cc1ccsc1)c1ccccn1 | inactive | inactive |  |  | inactive |  |
| O=C1Cc2cc(Cl)ccc2N1 | inactive | inactive |  |  | inactive |  |
| COC(=O)c1cc(Cl)ccc1OC | inactive | inactive |  |  | inactive |  |
| CC1CC(=O)NN=C1c1ccc(NCC(C)(C)NCC(O)COc2cc(Cl)ccc2C#N)cc1 (stereo not drawn) | inactive | inactive |  |  | inactive | inactive |
| O=C(O)C(=O)Nc1cccc(-c2nn[nH]n2)c1 | inactive | inactive |  |  | inactive |  |
| Nc1ccc(C(=O)N2CC3CC(CN(Cc4ccccc4)C3)C2)cc1 | inactive | inactive |  |  | inactive |  |
| CC(NN)c1ccccc1 (stereo not drawn) | inactive | inactive |  |  | inactive |  |
| CC(C)(C)CC(=O)OCC(=O)[C@@]1(O)CC[C@H]2[C@@H]3CCC4=CC(=O)C=C[C@]4(C)[C@H]3[C@@H](O)C[C@@]21C | inactive | inactive |  |  | inactive |  |
| CCOCCn1c(C2CCN(CCc3ccc(C(C)(C)C(=O)O)cc3)CC2)nc2ccccc21 | inactive | inactive |  |  | inactive |  |
| c1ccc2c(c1)CCc1ccccc1N2 | inactive | inactive |  |  | inactive |  |
| COC(=O)/C=C(/C)N | inactive | inactive |  |  | inactive |  |
| CCOC(=O)N1CCC(n2c(=O)[nH]c3cc(Cl)ccc32)CC1 | inactive | inactive |  |  | inactive |  |
| CCCN(CCC)C(=O)C(CCC(=O)OCCCN1CCN(CCOC(=O)Cc2c(C)n(C(=O)c3ccc(Cl)cc3)c3ccc(OC)cc23)CC1)NC(=O)c1ccccc1 (stereo not drawn) | inactive | inactive |  |  | inactive |  |
| C#Cc1ccc(-c2ccccc2F)cc1 | inactive | inactive |  |  | inactive |  |
